Only some compounds are listed: those with a hit (about 12% of all), similar ones and a draw of the others.
HCV inh: blocks hepatitis C virus; hit rate 3.4% among 340,000; Potency, µM (top dose mostly 41.8 µM), usual class: inhibitors; Huh7.5.1 HCVcc-Cre infection, luciferase reporter, 44 h; AID 651820
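HCVcc-Cre virus at an moi near 0.5 was added right after compound to cells cultured 4 h from seeding (1,000 cells/well). Luciferase activity was determined 44 h later, 15 min after substrate addition at RT.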
SARS PLpro yeast: SARS-CoV PLP inhibition in yeast; hit rate 0.19% among 330,000; Potency, µM (top dose mostly 32.9 µM), actives largely listed as activators; AID 485353; S. cerevisiae expressing SARS-CoV PLpro, growth rescue; calls by dose curve; note: nearly all actives have a fitted effect of over 55% in size
NS1 function inh: blocks influenza NS1 protein function | Potency, µM (top dose mostly 46.1 µM) | hit rate 0.4% among 270,000 | AID 2326; calls by dose curve; note: actives are rising curves; nearly all actives have a fitted effect of over 50% in size
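A cell-based growth assay was used: compounds that relieve NS1-induced slow growth of budding yeast raise OD600. Assay medium was yeast nitrogen base with ammonium sulphate and -URA supplement, pH 6.0, with 2% galactose.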
Pf growth 96h: P. falciparum growth inhibition at 96 hours | P. falciparum luciferase reporter growth, 96 h | Potency, µM (highest dose often 28.7 µM), usual class: inhibitors | hit rate 6.9% among 320,000 | AID 504834
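P. falciparum expressing integrated firefly luciferase, in erythrocytes at 2% hematocrit, 0.05% parasitemia, incubated with compounds 96 h at 37 C, 5% CO2. Growth inhibition read as loss of luminescence; two-generation exposure targets delayed-death apicoplast inhibitors.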
Pf growth 48h: inhibits P. falciparum growth in the first generation, 48 h. P. falciparum luciferase growth in erythrocytes, 48 h. Potency, µM (titrated, usually from 28.7 µM), hits mostly inhibitors. hit rate 5.9% among 310,000. AID 504832
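Compounds are pin-transferred into medium, infected erythrocytes (2% hematocrit, 0.1% parasitemia final) are added, and plates sit one parasite generation at 37 C in 5% CO2. Detection reagent is then added and luminescence measured.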
AMA1-RON2 inh: AMA1-RON2 (P. falciparum) interaction inhibition; Potency, µM (top dose mostly 58.2 µM), usual class: inhibitors; AlphaScreen AMA1-biotinylated RON2 peptide binding; AID 720542; hit rate 0.2% among 360,000; note: nearly all actives have a fitted effect of over 45% in size
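AMA1 (3D7) with his tag at 25 nM final met compounds first, then biotinylated RON2 peptide at 25 nM; detection used donor plus acceptor beads, 10 µg/mL apiece, read by AlphaScreen after 30 min at room temperature.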
Hits are given with their value; 0 = inactive; ? = inconclusive; - = no result shown; [ ] = remark or other dose. Unless noted, calls come from the whole dose curve; as a rule, active = well fitted curve in the direction sought with a large enough effect; inconclusive = small, poorly fitted or top-dose-only effect, or another doubt; inactive = no such curve, though single readings can be large; an effect the other way counts as inactive or inconclusive.

SMILES	HCV inh	SARS PLpro yeast	NS1 function inh	Pf growth 96h	Pf growth 48h	AMA1-RON2 inh
O=c1c2c(nc3nc(NCc4cccc5ccccc45)[nH]n13)CCC2	0	0	-	0	0	0
Cc1cccc(C(C)C)c1NC(=O)c1ccc(COc2ccc3c(C)cc(=O)oc3c2)cc1	?	0	0	9.3µM	?	0
CC(=O)Nc1ccc2c(c1)CN(c1cc(C)ccc1C)CO2	0	0	0	?	0	0
Cc1cc(Cl)ccc1NC(=O)/C=N/O	0	0	?	0	1.9µM	0
Cc1cc(=O)oc2cc(OCC(=O)c3ccccc3)ccc12	0	0	0	6.6µM	0	0
O=C(COc1ccc(Br)cc1)Nc1ccc(N2CCOCC2)cc1N1CCOCC1	0	0	-	?	?	0
COC(=O)C1=C(CS(=O)(=O)c2cc(OC)ccc2OC)NC(=O)NC1c1ccc(O)c(OC)c1 (centres undefined)	0	0	0	10µM	0	0
O=C(CSC1=NS(=O)(=O)c2cc(Cl)ccc2N1)Nc1cccc(F)c1	0	0	-	0	0	0
CCOc1ccccc1NC(=O)COn1nnc2ccccc21	13µM	0	0	-	0	0
COc1ccc(Cl)cc1N1C(=O)/C(=C\c2sccc2C)N=C1SCC(=O)NC1CC1	?	0	0	9.3µM	-	0
CC(C)(C)NC(=S)N1CCC(C(=O)c2ccc(F)cc2)CC1	0	0	0	?	?	0
CN(C)S(=O)(=O)c1cccc(COc2ccccc2C(=O)Nc2ccccc2)c1	?	0	0	9.3µM	10µM	0
CC(Oc1ccc(Cl)cc1)C(=O)Nc1cccc(S(=O)(=O)N2CCOCC2)c1 (centres undefined)	?	0	-	10µM	?	0
NC(=O)C1CCN(C(=O)Nc2csc3ccccc23)CC1	0	0	0	0	0	0
COc1ccc(C2=NOC(C(=O)Nc3cc(C)on3)C2)cc1 (centres undefined)	0	0	0	9.3µM	-	0
O=C(NCCOC12CC3CC(CC(C3)C1)C2)c1cccc(Br)c1	?	0	0	4.1µM	9.3µM	0
CC1(C(=O)NS(=O)(=O)C2CC2)CCN(C(=O)C2(c3ccc(Cl)cc3)CCCC2)C1 (centres undefined)	-	-	-	-	-	0
CC1Cc2cc(/C(O)=C3/C(=O)C(=O)N(CCCn4ccnc4)C3c3ccco3)ccc2O1 (centres undefined)	0	0	0	0.208µM	0	0
COc1ccc2c(c1)CC/C(=C/c1cc(OC)c(OC)c(OC)c1)C2=O	?	0	-	14.7µM	?	0
Nn1c(SCC(=O)Nc2ccc(Oc3ccccc3)cc2)nnc1C1CC1	0	0	0	?	8.28µM	0
CN(C)c1ccc2c3c(ccc(N(C)C)c13)C(=O)OC2	0	0	0	0	0	0
CC(C)(C)OC(=O)N1CCN(C(=O)OCC2c3ccccc3-c3ccccc32)CC1C(=O)O (centres undefined)	0	-	-	-	-	0
O=C(c1ccccn1)N1CCN(c2cccc(C(F)(F)F)c2)CC1	0	0	-	0	0	0
CCOC(=O)c1ccc(NC(=O)CCc2nc(-c3ccc(Cl)cc3)no2)cc1	?	0	0	?	?	0
CCOC(=O)N1CCN(C(=O)c2cc(COc3ccc4ncccc4c3)on2)CC1	7.9µM	0	0	0	?	0
SMILES	HCV inh	SARS PLpro yeast	NS1 function inh	Pf growth 96h	Pf growth 48h	AMA1-RON2 inh
CCOC(=O)c1c(C)[nH]c(C(=O)CSc2nnc(C3CC3)n2N)c1C	?	0	0	-	0.33µM	0
O=C(NCCN1CCCC1)C(c1ccccc1)c1ccccc1	0	0	0	0	0	0
Cc1nnc(SCC(=O)NCc2ccccc2Cl)[nH]c1=O	0	0	-	0	0	0
CC(C)c1ccc(C(C)NC(=S)NC2CCCCC2)cc1 (centres undefined)	11µM	0	0	0	12µM	0
Cc1sc2ncnc(NCC3CCCO3)c2c1C (centres undefined)	13µM	0	0	0	0	0
CCc1ccc(C(C(=O)NCc2ccc(F)cc2)N(C(=O)c2csnn2)C2CC2)cc1 (centres undefined)	0	0	0	0	?	0
Cc1ccc(NS(=O)(=O)c2ccc(C(=O)N3CC(C)OC(C)C3)cc2)cc1 (centres undefined)	0	0	0	13.1µM	?	0
CCc1nc(N2CCN(C(=O)c3ccco3)CC2)c(C#N)c2c1COC(C)(C)C2	22µM	0	0	?	10µM	0
O=C(Nc1ccc2c(c1)OCCO2)c1ccc(CN2CCOCC2)cc1	0	0	0	?	0	0
O=CN/C=C/c1cccc(O)c1	0	-	-	-	-	0
CC(C)[C@H](NS(=O)(=O)c1cccc(C(F)(F)F)c1)C(=O)OCC(=O)NC(=O)NCc1ccco1	11µM	0	-	-	-	0
O=C(NC1CCCCC1)C(c1ccncc1)N(C(=O)c1csnn1)c1ccccc1 (centres undefined)	0	0	0	0	0	0
C(=NNc1ccc2ccccc2n1)c1ccccn1	-	-	-	-	-	0
Nc1ccc2c(c1)OC1(CCCC1)O2	?	0	0	4.1µM	0	0
O=C(NCCCN1CCOCC1)C(=O)N/N=C/c1c2ccccc2cc2ccccc12	11µM	?	0	?	0	0
Cc1c(CCOC(=O)C23CC4(C)CC(C)(CC(C)(C4)C2)C3)sc[n+]1CC(=O)c1ccccc1	0	0	0	0	?	0
Cc1ccc(NC(=O)CN(C)C(=O)COC(=O)c2ccc(Cl)cc2O)cc1	0	0	-	0	0	0
CCOc1ccc(CNC(=O)CCCc2cn(C)c3ccccc23)cc1	0	0	0	0	3.7µM	0
CC1CC(C)CN(C(=O)/C=C/c2ccc(S(=O)(=O)N3CCOCC3)cc2)C1 (centres undefined)	0	0	-	5.22µM	9.28µM	0
CCN(CC(=O)Nc1ccc(NC(C)=O)cc1)C(=O)c1cccc(S(=O)(=O)N2c3ccccc3CC2C)c1 (centres undefined)	0	0	-	?	?	0
Cc1cc(S(=O)(=O)Nc2ccc(C(=O)NCC3(N(C)C)CCCCC3)cc2)ccc1F	0	0	-	10µM	?	0
Cc1ccc2oc(C(=O)N3CCN(CC(=O)NC(C)C)CC3)c(C)c2c1	0	0	0	?	0	0
COc1cc(-c2csc(N3CCOCC3)n2)cc(OC)c1OC	0	0	0	?	?	0
COCCn1c(SCC(=O)N2CCCC2)nc2c(c1=O)SCC2	-	-	-	-	-	0
C=CC[C@H](CC(=O)N(CCO)Cc1ccccc1)C(=O)N[C@H](COC(=O)[C@@H](CC=C)Cc1ccc(F)cc1)Cc1ccccc1	10µM	0	-	-	-	0

Source: PubChem
